Inconclusive results are not listed. Unmarked numbers belong to inactive results. Active and inactive are the calls of the source. Calls follow the shape of the dose curve; as a rule, active = well fitted inhibition curve with a large enough effect; inconclusive = small, poorly fitted or top-dose-only effect; inactive = flat fitted curve, though single readings scatter.
Experiment: P-glycoprotein substrates identified in KB-8-5-11 adenocarcinoma cell line, qHTS therapeutic library screen (AID 1346987); also: nearly all actives have a fitted effect of over 65% in size
Conditions: KB-8-5-11 (P-gp overexpressing) viability, CellTiter-Glo, 72 h; series mostly up to 44.5 µM; activity change, negative = cytotoxicity: at the top concentration
Procedure, shortened: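 Human cervical adenocarcinoma KB-8-5-11 cells, selected in colchicine to over-express P-gp and assayed without it, were exposed for 72 h to titrated compounds. An ATP-based luminescent viability signal gave AC50.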
% is scaled to controls: 0 for no effect and ±100 for the full control effect.

Structure (SMILES)	activity change, negative = cytotoxicity	outcome
COc1cc(Nc2nc3c(s2)CCCC3c2ccccc2)ccc1-n1cnc(C)c1 (configuration not stated)	-10.2% [at 9.29 µM]	–
Cc1nc2cc(-c3cc(F)cc(C#N)c3)ccc2s1	-3.95%	–
O=C(/C=C/c1ccccc1)O[C@@H]1[C@@H](CO)O[C@@](CO)(O[C@H]2O[C@H](CO)[C@@H](O)[C@H](O)[C@H]2O)[C@H]1O	9.6% [at 17.3 µM]	–
O=C(Nc1cc(-c2ccccc2)nn1-c1ccccc1F)c1ccc([N+](=O)[O-])cc1	-21.4%	–
COc1cn(-c2ccc(-n3cccn3)cc2F)nc(-c2ccnn2-c2ccccc2)c1=O	-12.7%	–
Cc1ccccc1-n1nc(-c2c(-c3ccc(F)cc3)nn3c2NC[C@@H](CO)C3)ccc1=O	-5.93%	–
O=C(O)c1ccncc1Nc1nn(CCN2CCC(F)(F)CC2)c2ccc(F)cc12	4.31%	–
COc1ccc(C2(O)c3c(ccc4c3OC(C)(CCC=C(C)C)C=C4)NC(=O)C2OC)cc1 (configuration not stated)	6.56% [at 17.3 µM]	–
NCCCCN(Cc1nc2ccccc2[nH]1)[C@H]1CCCc2cccnc21	9.98% [at 17.3 µM]	–
CC1=C2CC(=O)C(C)CC/C=C(\C)CC2(O)OC1=O (configuration not stated)	–	inactive
O=C(NC1Cc2ccccc2N(C[C@@H](O)CO)C1=O)c1cc2cc(Cl)sc2[nH]1 (some centres not stated)	0.381%	–
C=C1C(OC(C)=O)CCC2(C)CCC(C(C)(C)O)CC12 (configuration not stated)	–	inactive
CC1(C)C(=O)CCC2(C)C1C(O)C=C1COC(=O)C12O (configuration not stated)	-1.42%	–
CC(C)[C@@](O)(c1ccc2cc(OC(F)F)c(OC(F)F)cc2c1)c1cn[nH]n1	-6.09%	–
C[C@@H]1CC[C@]2(C(=O)O)CC[C@]3(C)C(=CCC4[C@@]5(C)C[C@@H](O)[C@@H](O)C(C)(C)C5CC[C@]43C)C2[C@]1(C)O (some centres not stated)	–	inactive [at 17.3 µM]
CC(=O)OC(C)C(C)(O)C(=O)O[C@@H]1CC[C@]2(C)CC(=O)C(=C(C)C)C[C@H]2[C@]1(C)OC(C)=O (some centres not stated)	-3.36% [at 17.3 µM]	–

Structure (SMILES)	activity change, negative = cytotoxicity	outcome
COC(=O)[C@H](c1ccccc1Cl)N1CCC2SC(=O)C=C2C1 (some centres not stated)	-24.4%	–
C=C1C(OC(C)=O)[C@@]23CCC4[C@](C)(C(=O)O)CCC[C@@]4(C)[C@]2(O)CC[C@H]1C3 (some centres not stated)	-2.24%	–
CCOC(=O)COc1ccc2c(c1)C[C@@H](NC[C@H](O)c1cccc(Cl)c1)CC2	4.51%	–
COc1cc(C(=O)OC[C@@]2(O)CO[C@@H](O[C@H]3[C@H](Oc4ccc(O)cc4)O[C@H](CO)[C@@H](O)[C@@H]3O)[C@@H]2O)cc(OC)c1O	9.54% [at 17.3 µM]	–
COC(=O)C1=C[C@@H](O)[C@@H](O)[C@H](O[C@@H]2O[C@H](CO)[C@@H](O)[C@H](O)[C@H]2OC(=O)/C=C/c2ccccc2)C1	2.09% [at 17.3 µM]	–
Cc1c(C)c(NCC(=O)N(C)C2CCN(Cc3ccc(C(N)=O)cc3)CC2)c(C)c(C)c1N	–	inactive
Cc1oc2nc3c(c(NC(=O)CN4CCCC4=O)c2c1C)CCCC3	2.3%	–
CC1(C)CC[C@]2(C(=O)O[C@@H]3O[C@H](CO)[C@@H](O)[C@H](O)[C@H]3O)[C@H](O)C[C@]3(C)C(=CCC4[C@@]5(C)CC[C@H](O[C@@H]6OC[C@@H](O)[C@H](O)[C@H]6O)[C@@](C)(C(=O)O)C5CC[C@]43C)[C@@H]2C1 (some centres not stated)	–	inactive [at 17.3 µM]
CNc1nc(C)nc(N[C@H]2CCC[C@@H](C(=O)NCc3ccc(C#N)cc3C(F)(F)F)C2)n1	-11.7%	–
C=C(COC(=O)C(C)C)C1Oc2cc(C(C)=O)ccc2C1OC(=O)C(C)C (configuration not stated)	–	inactive
COC(=O)c1[nH]c(=O)c2ccccc2c1-c1ccc[nH]1	-7.05%	–
COC(=O)/C=C/c1ccc(O[C@@H]2O[C@H](CO)[C@@H](O)[C@H](O)[C@H]2O)cc1	5.7%	–
CC(=O)OCC1=CCC2C(C)(C)CCCC2(C)C12CCC(C)(CC(=O)O)O2 (configuration not stated)	-3.85%	–
CC(C)C(NC(=O)c1ccc(O)cc1)C(=O)N1CCCC1C(=O)Nc1c(O)cccc1C(=O)O (configuration not stated)	–	inactive [at 17.3 µM]
CC1(C)CC[C@]2(C(=O)O[C@@H]3O[C@H](CO[C@@H]4O[C@H](CO)[C@@H](O)[C@H](O)[C@H]4O)[C@@H](O)[C@H](O[C@@H]4O[C@H](CO)[C@@H](O)[C@H](O)[C@H]4O)[C@H]3O)[C@H](O)C[C@]3(C)C(=CCC4[C@@]5(C)CC[C@H](O[C@@H]6OC[C@@H](O)[C@H](O)[C@H]6O)[C@@](C)(C(=O)O)C5CC[C@]43C)[C@@H]2C1 (some centres not stated)	–	inactive [at 9.29 µM]
CC1(C)CC[C@]2(C(=O)OC3OC(CO)C(O)C(O)C3O)CC[C@]3(C)C(=CCC4[C@@]5(C)C[C@@H](O)[C@H](OC6OC(C(=O)O)C(O)C(O)C6O)C(C)(C)C5CC[C@]43C)[C@@H]2C1 (some centres not stated)	8.55% [at 9.29 µM]	–

Source: PubChem BioAssay (NCATS)
